Some test systems named below: HCT-15 colon; HT29 colon; SNB-75 CNS; SNB-19 CNS; U251 CNS; PC-3 prostate; SK-MEL-5 melanoma; UACC-62 melanoma; LOX IMVI melanoma; SK-MEL-28 melanoma; SK-MEL-2 melanoma; EKVX NSCLC; SN12C renal; UO-31 renal; TK-10 renal; ACHN renal; CAKI-1 renal; CCRF-CEM leukemia; MOLT-4 leukemia; A498 renal.
Common to all, as to assay: NCI-60 one-dose screen, 48 h (100 = growth as untreated, 0 = no growth, -100 = all killed)
Conditions in all cases: 10 µM unless noted

Several values for one entry are separate records, joined by “and”; a condition that tells them apart may be missing. Equal entries are not always repeated. This is part of a sample that, as a whole, favours compounds with a hit. Of some 83,000 tested, about 20% had one in any assay.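 96-well plates, one dose, 48 hours. Percent growth reported; active if below 10.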 Activity calls are given as the source filed them.

For the compound `CC1(c2ccc3ccccc3c2)CCC(=O)O1` (stereo not given), the growth is 107% (inactive) in the test on HCT-15 colon; 96.9% (inactive) in the test with HT29 colon; 100% (inactive) with SNB-75 CNS; 106% (inactive) in the test on SNB-19 CNS; 99.9% (inactive) with U251 CNS; 97.9% (inactive) in the test with PC-3 prostate. Moreover, the growth with SK-MEL-5 melanoma is 105% (inactive); in the test on UACC-62 melanoma it was 95.7% (inactive); in the test with LOX IMVI melanoma, 93.1% (inactive); with SK-MEL-28 melanoma it was 102% (inactive); with SK-MEL-2 melanoma it was 86.6% (inactive); in the test on EKVX NSCLC, 111% (inactive). Further, the growth was 102% (inactive) in the test with SN12C renal; 81.1% (inactive) with UO-31 renal; 93.5% (inactive) in the test on TK-10 renal; 101% (inactive) in the test on ACHN renal; 100% (inactive) in the test with CAKI-1 renal; 105% (inactive) in the test with CCRF-CEM leukemia. Moreover, in the test with MOLT-4 leukemia, the growth is 95.2% (inactive).

For the compound `CNc1ccc2nc3ccc(=[N+](C)C)cc-3sc2c1`, the growth in the test on HCT-15 colon was 17.2% (inactive) and 9.61% (active); in the test with HT29 colon it was 9.87% (active) and 38.1% (inactive); with SNB-75 CNS, -53.5% (active); in the test with SNB-19 CNS it was 1.89% (active) and -5.26% (active); with U251 CNS, -48.5% (active) and -15.5% (active); in the test with PC-3 prostate, 1.57% (active) and 1.01% (active). In addition, the growth is -97% (active) and -61.1% (active) with SK-MEL-5 melanoma; 4.52% (active) and -3.38% (active) in the test with UACC-62 melanoma; -57.5% (active) and -44.1% (active) with LOX IMVI melanoma; -31.3% (active) and 27.9% (inactive) in the test on SK-MEL-28 melanoma; 4.78% (active) and 4.79% (active) in the test with SK-MEL-2 melanoma; 40.9% (inactive) and 44.1% (inactive) in the test on EKVX NSCLC. The growth in the test with SN12C renal was -22% (active) and -62.5% (active); in the test on UO-31 renal, 26.7% (inactive) and 33.7% (inactive); in the test on ACHN renal, 14.6% (inactive) and -27.6% (active); in the test with CAKI-1 renal it was 11.2% (inactive) and 4.64% (active); in the test with CCRF-CEM leukemia, 9.67% (active) and 11.8% (inactive); in the test with MOLT-4 leukemia it was -8.79% (active) and 12.2% (inactive).

With `CC(=O)c1ccccc1O`, the growth in the test with HCT-15 colon is 112% (inactive) and 105% (inactive) and 223% (inactive); in the test on HT29 colon, 107% (inactive) and 99.2% (inactive) and 111% (inactive); in the test on SNB-75 CNS it was 107% (inactive) and 93% (inactive) and 97.7% (inactive); in the test with SNB-19 CNS it was 102% (inactive) and 105% (inactive) and 94.1% (inactive); with U251 CNS it was 108% (inactive) and 98.7% (inactive) and 104% (inactive); in the test with PC-3 prostate, 102% (inactive) and 83.5% (inactive) and 91.7% (inactive). The growth in the test with SK-MEL-5 melanoma was 100% (inactive) and 102% (inactive); in the test on UACC-62 melanoma it was 101% (inactive) and 105% (inactive); in the test with LOX IMVI melanoma, 100% (inactive) and 92.7% (inactive) and 103% (inactive); in the test on SK-MEL-28 melanoma, 103% (inactive) and 91.7% (inactive) and 109% (inactive); in the test on SK-MEL-2 melanoma, 107% (inactive) and 98.5% (inactive) and 111% (inactive); in the test with EKVX NSCLC, 99.7% (inactive) and 108% (inactive) and 104% (inactive). The growth with UO-31 renal was 80% (inactive) and 90.5% (inactive) and 68.1% (inactive); with TK-10 renal, 104% (inactive) and 95.9% (inactive) and 95.7% (inactive); in the test on ACHN renal, 105% (inactive) and 101% (inactive) and 104% (inactive); in the test on CAKI-1 renal it was 92.5% (inactive) and 99.4% (inactive) and 87.3% (inactive); with A498 renal it was 92.5% (inactive) and 86.6% (inactive); with CCRF-CEM leukemia, 107% (inactive) and 104% (inactive) and 101% (inactive). The growth in the test on MOLT-4 leukemia is 88.1% (inactive) and 91.6% (inactive) and 104% (inactive).

Regarding `CC(=O)c1ccc2c(c1)N(CCCN1CCN(CCO)CC1)c1ccccc1S2`, the growth with HCT-15 colon was 38.2% (inactive) and -17.3% (active); with HT29 colon it was 69.1% (inactive) and -22.6% (active); in the test with SNB-75 CNS, 67% (inactive) and -12.1% (active); in the test on SNB-19 CNS, 114% (inactive) and 46.4% (inactive); with U251 CNS, 85.7% (inactive) and 20.6% (inactive); with PC-3 prostate, 69.7% (inactive) and 24.2% (inactive). Also, the growth is 88.9% (inactive) and -99.1% (active) with SK-MEL-5 melanoma; 95.8% (inactive) and -58.7% (active) in the test on UACC-62 melanoma; 80.1% (inactive) and -85.2% (active) in the test with LOX IMVI melanoma; 77.9% (inactive) and -91.7% (active) with SK-MEL-28 melanoma; 2.74% (active) and -42% (active) in the test with SK-MEL-2 melanoma; 83.9% (inactive) and 60.6% (inactive) in the test on EKVX NSCLC. Further, the growth in the test with SN12C renal is 99% (inactive) and 53.6% (inactive); in the test with UO-31 renal, 56.9% (inactive) and 2.41% (active); with TK-10 renal, 86.4% (inactive) and 27.5% (inactive); in the test with ACHN renal it was 95.5% (inactive) and 30.7% (inactive); in the test on CAKI-1 renal, 77.3% (inactive) and 15.7% (inactive); with CCRF-CEM leukemia, 80.8% (inactive) and 16.2% (inactive). For the same compound, the growth in the test on MOLT-4 leukemia was 60.4% (inactive) and 4.26% (active).

The values above are taken from PubChem BioAssay (NCI).
